A selection: hits, their analogues and other compounds. The true share with any hit is near 3.1%.
p53null 39C kill = selectivity test: cytotoxicity in p53 null cells, nonpermissive temperature | Potency, µM (highest dose often 46.1 µM), for inactives: top-dose activity, negative = cell killing, usual class: cytotoxic | actives 0.97% (n = 55,000) | H1299 p53-null (neo) cells, 39C, ATPlite viability, 24 h | AID 904;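 note: potency is the fitted concentration of half-maximal effect; 0% = DMSO only and -100% = full killing by 100 µM tamoxifen; nearly all actives have a fitted effect of over 50% in size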
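Temperature-shift cytotoxicity format: compound titrations on p53-null or A138V-expressing H1299 cells held 24 hr at 39C, cell ATP then measured, AC50 from Hill model.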
p53null 32C tox = p53 null cell cytotoxicity, permissive temperature; H1299-neo p53 null cells, ATP luminescence, 24 h, 32C; actives 0.62% (n = 55,000); Potency, µM (top dose mostly 46.1 µM), inactives show at the highest dose activity change, negative = cytotoxicity, actives largely listed as cytotoxic;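 note: potency is the fitted concentration of half-maximal effect; 0% = DMSO only and -100% = full killing by 100 µM tamoxifen; nearly all actives have a fitted effect of over 55% in size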
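AC50 values derive from Hill modelling of qHTS concentration-response data (up to 46 uM) in H1299-neo cells. Cells were treated 24 h at 32C following overnight attachment at 37C; viability was read as cellular ATP.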
mTORC1 inh = inhibitors of mTORC1 signaling in Tsc2-/- p53-/- MEF cells; Tsc2-/- p53-/- MEF, phospho-rpS6 immunofluorescence/PI, 24 h; Potency, µM (highest dose often 38.3 µM), for inactives: at the top dose activity change, negative = inhibition, most hits filed as inhibitors; actives 0.78% (n = 44,000);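 note: potency is the fitted concentration of half-maximal effect; plate controls were DMSO for no effect and rapamycin for full effect; nearly all actives have a fitted effect of over 50% in size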
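Read-out: phospho-S6 Alexa-488 intensity over PI intensity per well, scored as % active cells using thresholds from rapamycin (7.5 nM) and DMSO controls. Tsc2-/-, p53-/- MEFs exposed to compound for 24 h; PI cell count recorded as viability.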
OvCa metastasis = ovarian cancer metastasis inhibition, 3D TME model; SKOV3ip1-GFP adhesion/invasion on 3D omental model, fluorescence; Potency, µM (series often up to 45.8 µM), for the others: top-dose activity change, negative = inhibition, actives largely listed as inhibitors; actives 0.1% (n = 46,000);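 note: potency is the fitted concentration of half-maximal effect; plate controls were DMSO wells for no effect and tomatine positive control wells for full effect; nearly all actives have a fitted effect of over 65% in size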
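qHTS, 4-pt dose (0.36-46 umol/L); SKOV3ip1-GFP, 1,200 cells/well, no FBS; primary omental fibroblast/mesothelial co-culture 48 h pre-grown; 2 h RT + 16 h 37 C; PBS wash, 4% PFA; GFP count 488/509 nm.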
PMP22 txn = PMP22 gene transcription modulation | S16 Pmp22-F2sN Schwann cells, FLuc/NLuc coincidence luminescence, 24 h | Potency, µM (doses to about 57.5 µM), for the others: top-dose activity change, negative = inhibition, usual class: inhibitors | actives 2% (n = 43,000) | AID 1508649; active = clear falling dose curves in both reporters; inconclusive = both reporters move, but less clearly or upward; inactive = either reporter flat; the % is the NLuc reporter signal; note: potency is the fitted concentration of half-maximal effect; % is set by controls: 0 for no effect and ±100 for the full control effect
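Reporter cells (S16 Pmp22-F2sN, 500–1,000 per well) exposed to compounds for 24 h, 37C, 5% CO2; lysis with FLuc read after 10 min, then Stop&Glo and NLuc read after 10 min.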
S16 viability = S16 Schwann cell cytotoxicity; S16 Pmp22-F2sN Schwann cells viability, CellTiter-Glo, 24 h; Potency, µM (highest dose often 57.5 µM), inactives show at the highest dose activity change, negative = cytotoxicity, usual class: cytotoxic; actives 0.48% (n = 43,000); AID 1508642; note: potency is the fitted concentration of half-maximal effect; % is set by controls: 0 for no effect and ±100 for the full control effect; nearly all actives have a fitted effect of over 65% in size
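Rat S16 Schwann reporter line, 24 h treatment with library compounds delivered at 23 nL per well. Cell viability by CellTiter-Glo luminescence.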
NLuc saturating = inhibits NanoLuc at saturating substrate, PMP22 counter-screen. actives 4% (n = 690). Potency, µM (top dose mostly 57.5 µM), without a hit: at the top dose activity change, negative = inhibition, usual class: inhibitors. shares compounds with PMP22 txn. Secreted NLuc enzyme (filtered S16 cell medium), Nano-Glo luminescence. AID 1508638; note: potency is the fitted concentration of half-maximal effect; % is set by controls: 0 for no effect and ±100 for the full control effect
NLuc Km ctr = NanoLuc inhibition at Km substrate, PMP22 artifact check; secreted NLuc enzyme, coelenterazine luminescence, Km conditions; actives 5% (n = 690); AID 1508639; Potency, µM (highest dose often 57.5 µM), inactives show at the highest dose activity change, negative = inhibition, actives largely listed as inhibitors; shares compounds with PMP22 txn; note: potency is the fitted concentration of half-maximal effect; % is set by controls: 0 for no effect and ±100 for the full control effect
FLuc counter = firefly luciferase enzyme inhibition artifact for PMP22 screen. shares compounds with PMP22 txn. purified P. pyralis FLuc, luminescence, 10 min. Potency, µM (highest dose often 57.5 µM), for inactives: at the top dose activity, negative = inhibition, usual class: inhibitors. 690 tested, under 10 active. AID 1508640; note: % of control where 0% means no effect
Target sequence (P08659 whole entry, looked up): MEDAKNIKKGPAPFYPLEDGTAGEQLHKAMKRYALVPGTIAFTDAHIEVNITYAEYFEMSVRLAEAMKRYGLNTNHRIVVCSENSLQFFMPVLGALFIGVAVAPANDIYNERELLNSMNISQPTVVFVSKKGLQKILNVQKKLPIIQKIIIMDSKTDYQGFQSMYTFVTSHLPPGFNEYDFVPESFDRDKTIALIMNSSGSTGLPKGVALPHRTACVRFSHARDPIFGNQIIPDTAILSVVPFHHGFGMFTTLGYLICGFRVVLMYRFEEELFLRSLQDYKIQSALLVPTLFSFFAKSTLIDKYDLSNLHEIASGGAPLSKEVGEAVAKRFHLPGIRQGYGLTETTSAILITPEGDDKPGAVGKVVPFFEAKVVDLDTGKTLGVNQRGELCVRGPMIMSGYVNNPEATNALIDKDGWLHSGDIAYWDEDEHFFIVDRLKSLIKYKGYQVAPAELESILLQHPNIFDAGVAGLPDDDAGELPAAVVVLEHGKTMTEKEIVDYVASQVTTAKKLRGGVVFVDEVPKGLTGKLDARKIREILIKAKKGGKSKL
S16 F2sN tox cnf = confirmation of cytotoxicity in S16 Pmp22-F2sN Schwann cells (luciferase reporters placed in the Pmp22 gene); shares compounds with PMP22 txn; S16 Schwann cells viability, CellTiter-Glo ATP luminescence, 24 h; Potency, µM (top dose mostly 57.5 µM), for the others: top-dose activity change, negative = viability loss, most hits filed as cytotoxic; actives 7% (n = 690); note: potency is the fitted concentration of half-maximal effect; % is set by controls: 0 for no effect and ±100 for the full control effect
PMP22 txn cnf = PMP22 transcription modulation, confirmatory; shares compounds with PMP22 txn; S16 Schwann cells Pmp22-F2sN, dual luciferase, 24 h; Potency, µM (titrated, usually from 57.5 µM), without a hit: at the highest dose activity change, negative = inhibition, usual class: inhibitors; actives 22% (n = 690); AID 1508646; active = clear falling dose curves in both reporters; inconclusive = both reporters move, but less clearly or upward; inactive = either reporter flat; the % is the FLuc reporter signal; note: potency is the fitted concentration of half-maximal effect
PMP22 HiBiT cnf = rat PMP22 protein level modulation, confirmatory | shares compounds with PMP22 txn | S16 Schwann cells Pmp22-HiBiT, luminescence, 48 h | Potency, µM (titrated, usually from 27.9 µM), without a hit: at the top dose activity change, negative = inhibition, most hits filed as inhibitors | 95 tested, under 10 active | AID 1508647
Target sequence (P25094 whole entry, looked up): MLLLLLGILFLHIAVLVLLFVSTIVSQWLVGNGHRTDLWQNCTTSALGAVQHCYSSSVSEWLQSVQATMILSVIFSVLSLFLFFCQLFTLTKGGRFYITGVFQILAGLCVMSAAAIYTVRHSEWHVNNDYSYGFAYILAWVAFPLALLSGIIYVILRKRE
* marks the source's active call; other numbers are inactive results; i = inactive; u = inconclusive; x = no result shown. Unless noted, calls come from the whole dose curve; as a rule, active = well fitted curve in the direction sought with a large enough effect; inconclusive = small, poorly fitted or top-dose-only effect, or another doubt; inactive = no such curve, though single readings can be large; an effect the other way counts as inactive or inconclusive.

SMILES	p53null 39C kill	p53null 32C tox	mTORC1 inh	OvCa metastasis	PMP22 txn	S16 viability	NLuc saturating	NLuc Km ctr	FLuc counter	S16 F2sN tox cnf	PMP22 txn cnf	others
CC(C)[C@H](O)C(=O)N[C@@H](C)C(=O)N[C@@H]1C(=O)N(C)CCc2ccccc21	x	x	x	4%	x	x	x	x	x	x	x
CCN(CC)CCNC(=O)c1cc(-c2ccc(Br)s2)nc2ccccc12	25µM*	18%	u	10µM*	20µM*	32µM*	-13%	u	-16%	u	17µM*	PMP22 HiBiT cnf=-2%
Cc1cccc(-c2nnc(SCC(=O)Nc3ccc(C)c(C)c3)o2)c1	-6%	-10%	-10%	2%	-25%	0%	x	x	x	x	x
Cc1ccc(-c2cc3ncc4c(n3n2)-c2ccccc2OC4)cc1	x	x	-9%	-3%	1%	-5%	x	x	x	x	x
Cn1cnc2c(F)c(Nc3ccc(Br)cc3F)c(C(=O)NOCCO)cc21	x	x	x	8%	x	x	x	x	x	x	x
COc1ccc(NC(=O)CSc2c3c(nc4ccc(Cl)cc24)CCCC3)cc1Cl	21%	12%	1%	-12%	19µM*	u	u	u	6%	u	u
CN(C)CCC=C1c2ccccc2COc2ccc(CC(=O)O)cc21	x	x	x	1%	x	x	x	x	x	x	x
COc1ccc(NC(=O)c2ccc3c(=O)n4nc(Nc5ccccc5C)sc4nc3c2)cc1Cl	u	-12%	1%	-7%	11µM*	-5%	-10%	u	-2%	24µM*	15µM*
COc1ccc(Cl)cc1NC(=O)Cn1c(=O)n(-c2ccc(C)cc2)c(=O)c2ccc(C(=O)NCc3ccccc3Cl)cc21	u	1%	1%	5%	10µM*	12%	-7%	-10%	4%	31µM*	11µM*
CNC(=O)c1ccc(N2C(=S)N(c3cnc(C#N)c(C(F)(F)F)c3)C(=O)C23CCC3)cc1F	x	x	x	-6%	x	x	x	x	x	x	x
CCC(=O)C1=C(c2cccc([N+](=O)[O-])c2)N(C(=O)CC)n2c(nnc2C2CCCCC2)S1	5%	-3%	-3%	u	8.4µM*	u	-7%	4%	7%	-23%	11µM*	PMP22 HiBiT cnf=u
CC(C)NC(=O)Cn1c(=O)nc(-c2ccccc2F)c2cc(Cl)ccc21	-19%	-10%	0%	-8%	-6%	4%	x	x	x	x	x
Cc1ccccc1Nc1nn2c(=O)c3ccc(C(=O)NCc4ccccc4)cc3nc2s1	23%	-15%	4%	i	u	-7%	x	x	x	x	x
CCc1ccc(NC(=O)c2ccc3c(c2)c(C)c(C)n3Cc2ccccc2)cc1	4%	15%	-14%	-3%	u	-8%	-9%	3%	u	-6%	u
COc1ccc(NC(=O)CCNS(=O)(=O)c2ccc3c(c2)CCN3C(=O)C2CC2)cc1Cl	8%	6%	-24%	-25%	14µM*	-25%	u	u	-5%	-7%	-38%
CCc1ccccc1NC(=O)Cn1c(=O)c2cccn2c2ccc(F)cc21	-5%	5%	-8%	i	-4%	6%	x	x	x	x	x
CCc1ccc(S(=O)(=O)Nc2cccc(-c3ccc(OC)nn3)c2)s1	-1%	2%	-1%	9%	-19%	u	x	x	x	x	x
Fc1ccc(CNc2ncnc3ccc(F)cc23)cc1	x	x	x	2%	x	x	x	x	x	x	x
Cc1ccc(Cl)cc1NC(=O)c1oc2ccc(S(=O)(=O)N3CCC4(CC3)OCCO4)cc2c1C	-4%	3%	8%	i	7.5µM*	3%	-11%	2%	1%	u	u
Cc1[nH]c2ccccc2c1CCNCc1ccc(C=CC(=O)NO)cc1	x	x	x	17%	x	x	x	x	x	x	x
COc1cc(-c2nc(Cn3nnc(C(=O)Nc4cc(C)cc(C)c4)c3C)c(C)o2)cc(OC)c1OC	18%	20%	-11%	i	u	5%	4.8µM*	3.9µM*	-8%	-2%	u
NC(=O)c1ncn([C@@H]2O[C@H](CO)[C@@H](O)[C@@H]2O)n1	x	x	x	-12%	x	x	x	x	x	x	x
Clc1cccc(-n2ncc3c(N4CCCCCC4)ncnc32)c1	-1%	u	2%	-5%	13%	5%	x	x	x	x	x
CCOc1ccccc1C(=O)Nc1c(C(=O)Nc2ccc(F)cc2)oc2ccccc12	30%	8%	-17%	-10%	4.1µM*	20%	u	-7%	-7%	-3%	5.6µM*
COc1ccc2c(c1)-c1nc(NC(=O)c3cc(Cl)ccc3OC)sc1CC2	-25%	-6%	3%	-7%	17µM*	-3%	-15%	-9%	2%	u	u
